# Assay results taken from PubChem BioAssay AID1159580 (chemical genetic matrix, 2015).
# Among all 5,500 compounds or so, about 2,000 (36%) were called active. Another 18% or so got no clear call; they are omitted. The list shows a part of the results. Values without a mark were called inactive. Rule as the data show it: active = normalized growth mostly below about 0.91 (no sharp cut-off); inconclusive = no clear call, values can overlap the other calls; inactive = mostly above about 0.92.
# Assay: chemical genetic growth profiling, strain panel (AID 1159580);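 also: tested at 20 µM; growth read once vehicle control cultures reached saturation at 30 °C; 1 = growth at the plate median or of vehicle wells; lower values mean less growth of the strain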
# Details: growth OD
# [1] = S. cerevisiae deletion strains, locus YAL013W, strain DEP1, stronger effect = lower value
# [2] = S. cerevisiae deletion strains, locus YBR229C, strain ROT2, stronger effect = lower value
# [3] = S. cerevisiae deletion strains, locus YDL101C, strain DUN1, stronger effect = lower value
# [4] = S. cerevisiae deletion strains, locus YDL134C, strain PPH21, stronger effect = lower value
# [5] = S. cerevisiae deletion strains, locus YDR150W, strain NUM1, stronger effect = lower value
# [6] = S. cerevisiae deletion strains, locus YEL061C, strain CIN8, stronger effect = lower value
# [7] = S. cerevisiae deletion strains, locus YGR078C, strain PAC10, stronger effect = lower value
# [8] = S. cerevisiae deletion strains, locus YGR229C, strain SMI1, stronger effect = lower value
# [9] = S. cerevisiae deletion strains, locus YHR030C, strain SLT2, stronger effect = lower value
# [10] = S. cerevisiae deletion strains, locus YJR043C, strain POL32, stronger effect = lower value
# [11] = S. cerevisiae deletion strains, locus YJR075W, strain HOC1, stronger effect = lower value
# [12] = S. cerevisiae deletion strains, locus YKL190W, strain CNB1, stronger effect = lower value
# [13] = S. cerevisiae deletion strains, locus YLR039C, strain RIC1, stronger effect = lower value
# [14] = S. cerevisiae deletion strains, locus YLR262C, strain YPT6, stronger effect = lower value
# [15] = S. cerevisiae deletion strains, locus YMR263W, strain SAP30, stronger effect = lower value
# [16] = S. cerevisiae deletion strains, locus YNL153C, strain GIM3, stronger effect = lower value
# [17] = S. cerevisiae deletion strains, locus YNL322C, strain KRE1, stronger effect = lower value
# [18] = S. cerevisiae deletion strains, locus YOL006C, strain TOP1, stronger effect = lower value
# [19] = S. cerevisiae deletion strains, locus YPL055C, strain LGE1, stronger effect = lower value
# [20] = S. cerevisiae deletion strains, locus YPL241C, strain CIN2, stronger effect = lower value
# [21] = S. cerevisiae strains, strain wild type, stronger effect = lower value
smiles,measurement,setting,value
NC[C@@H]1CC[C@@H](N)[C@@H](O[C@H]2[C@H](O)[C@@H](O[C@H]3O[C@H](CO)[C@@H](O)[C@H](N)[C@H]3O)[C@H](N)C[C@@H]2N)O1,normalized growth,[1],0.987
same,normalized growth,"S. cerevisiae deletion strains, locus YBR021W, strain FUR4, stronger effect = lower value",1.06
same,normalized growth,[2],0.959
same,normalized growth,"S. cerevisiae deletion strains, locus YCL029C, strain bik1, stronger effect = lower value",0.985
same,normalized growth,"S. cerevisiae deletion strains, locus YDL035C, strain GPR1, stronger effect = lower value",0.995
same,normalized growth,"S. cerevisiae deletion strains, locus YDL074C, strain BRE1, stronger effect = lower value",0.983
same,normalized growth,[3],0.952
same,normalized growth,[4],0.993
same,normalized growth,"S. cerevisiae deletion strains, locus YDL185W, strain tfp1, stronger effect = lower value",0.984
same,normalized growth,"S. cerevisiae deletion strains, locus YDL192W, strain arf1, stronger effect = lower value",0.993
same,normalized growth,"S. cerevisiae deletion strains, locus YDR101C, strain arx1, stronger effect = lower value",1
same,normalized growth,[5],0.986
same,normalized growth,"S. cerevisiae deletion strains, locus YDR162C, strain NBP2, stronger effect = lower value",0.967
same,normalized growth,"S. cerevisiae deletion strains, locus YDR318W, strain mcm21, stronger effect = lower value",1.01
same,normalized growth,"S. cerevisiae deletion strains, locus YDR388W, stronger effect = lower value",1
same,normalized growth,"S. cerevisiae deletion strains, locus YDR502C, strain sam2, stronger effect = lower value",1
same,normalized growth,[6],0.987
same,normalized growth,"S. cerevisiae deletion strains, locus YER110C, stronger effect = lower value",0.996
same,normalized growth,"S. cerevisiae deletion strains, locus YER155C, strain BEM2, stronger effect = lower value",1
same,normalized growth,"S. cerevisiae deletion strains, locus YER167W, strain BCK2, stronger effect = lower value",0.98
same,normalized growth,"S. cerevisiae deletion strains, locus YGL078C, strain dbp3, stronger effect = lower value",0.994
same,normalized growth,"S. cerevisiae deletion strains, locus YGL086W, strain mad1, stronger effect = lower value",0.995
same,normalized growth,"S. cerevisiae deletion strains, locus YGL248W, strain PDE1, stronger effect = lower value",0.978
same,normalized growth,[7],0.986
same,normalized growth,"S. cerevisiae deletion strains, locus YGR135W, strain pre9, stronger effect = lower value",0.982
same,normalized growth,[8],1.01
same,normalized growth,"S. cerevisiae deletion strains, locus YGR252W, strain gcn5, stronger effect = lower value",1.02
same,normalized growth,[9],0.995
same,normalized growth,"S. cerevisiae deletion strains, locus YHR079C, strain IRE1 (second series), stronger effect = lower value",1
same,normalized growth,"S. cerevisiae deletion strains, locus YHR094C, strain hxt1, stronger effect = lower value",1
same,normalized growth,"S. cerevisiae deletion strains, locus YHR129C, strain ARP1, stronger effect = lower value",0.992
same,normalized growth,"S. cerevisiae deletion strains, locus YHR200W, strain rpn10, stronger effect = lower value",0.988
same,normalized growth,"S. cerevisiae deletion strains, locus YIL066C, strain RNR3, stronger effect = lower value",0.995
same,normalized growth,"S. cerevisiae deletion strains, locus YIL073C, strain SPO22, stronger effect = lower value",0.971
same,normalized growth,"S. cerevisiae deletion strains, locus YIL125W, strain kgd1, stronger effect = lower value",0.993
same,normalized growth,"S. cerevisiae deletion strains, locus YIR030C, strain dcg1, stronger effect = lower value",0.985
same,normalized growth,"S. cerevisiae deletion strains, locus YJL095W, strain BCK1, stronger effect = lower value",0.984
same,normalized growth,"S. cerevisiae deletion strains, locus YJL134W, strain LCB3, stronger effect = lower value",0.978
same,normalized growth,"S. cerevisiae deletion strains, locus YJL168C, strain set2, stronger effect = lower value",0.995
same,normalized growth,"S. cerevisiae deletion strains, locus YJL187C, strain SWE1 (second series), stronger effect = lower value",0.977
same,normalized growth,[10],1.01
same,normalized growth,[11],0.996
same,normalized growth,"S. cerevisiae deletion strains, locus YKL009W, strain mrt4, stronger effect = lower value",0.974
same,normalized growth,"S. cerevisiae deletion strains, locus YKL068W, stronger effect = lower value",0.996
same,normalized growth,"S. cerevisiae deletion strains, locus YKL085W, strain MDH1 (second series), stronger effect = lower value",0.983
same,normalized growth,"S. cerevisiae deletion strains, locus YKL085W, strain MDH1, stronger effect = lower value",0.983
same,normalized growth,[12],1
same,normalized growth,"S. cerevisiae deletion strains, locus YKR001C, strain vps1, stronger effect = lower value",0.994
same,normalized growth,[13],0.938
same,normalized growth,"S. cerevisiae deletion strains, locus YLR058C, strain SHM2, stronger effect = lower value",0.974
same,normalized growth,"S. cerevisiae deletion strains, locus YLR102C, strain apc9, stronger effect = lower value",0.993
same,normalized growth,[14],0.9
same,normalized growth,"S. cerevisiae deletion strains, locus YLR268W, strain sec22, stronger effect = lower value",0.986
same,normalized growth,"S. cerevisiae deletion strains, locus YLR330W, strain CHS5, stronger effect = lower value",0.981
same,normalized growth,"S. cerevisiae deletion strains, locus YLR342W, strain FKS1 (second series), stronger effect = lower value",1.01
same,normalized growth,"S. cerevisiae deletion strains, locus YLR371W, strain rom2, stronger effect = lower value",1
same,normalized growth,"S. cerevisiae deletion strains, locus YLR418C, strain cdc73, stronger effect = lower value",0.968
same,normalized growth,"S. cerevisiae deletion strains, locus YML016C, strain PPZ1, stronger effect = lower value",0.981
same,normalized growth,"S. cerevisiae deletion strains, locus YML032C, strain rad52, stronger effect = lower value",1
same,normalized growth,"S. cerevisiae deletion strains, locus YML124C, strain tub3, stronger effect = lower value",1.01
same,normalized growth,"S. cerevisiae deletion strains, locus YMR078C, strain ctf18, stronger effect = lower value",1
same,normalized growth,"S. cerevisiae deletion strains, locus YMR223W, strain ubp8, stronger effect = lower value",1.01
same,normalized growth,[15],0.983
same,normalized growth,"S. cerevisiae deletion strains, locus YMR307W, strain GAS1, stronger effect = lower value",1.13
same,normalized growth,"S. cerevisiae deletion strains, locus YNL067W, strain RPL9B, stronger effect = lower value",0.981
same,normalized growth,"S. cerevisiae deletion strains, locus YNL128W, strain TEP1, stronger effect = lower value",0.98
same,normalized growth,[16],0.991
same,normalized growth,"S. cerevisiae deletion strains, locus YNL233W, strain BNI4, stronger effect = lower value",0.994
same,normalized growth,"S. cerevisiae deletion strains, locus YNL250W, strain rad50, stronger effect = lower value",0.983
same,normalized growth,"S. cerevisiae deletion strains, locus YNL271C, strain bni1, stronger effect = lower value",1
same,normalized growth,"S. cerevisiae deletion strains, locus YNL298W, strain CLA4, stronger effect = lower value",1.01
same,normalized growth,"S. cerevisiae deletion strains, locus YNL307C, strain MCK1, stronger effect = lower value",0.997
same,normalized growth,[17],0.987
same,normalized growth,"S. cerevisiae deletion strains, locus YNR052C, strain pop2, stronger effect = lower value",0.953
same,normalized growth,[18],0.917
same,normalized growth,"S. cerevisiae deletion strains, locus YOL012C, strain htz1",0.745
same,normalized growth,"S. cerevisiae deletion strains, locus YOL147C, strain pex11, stronger effect = lower value",1.01
same,normalized growth,"S. cerevisiae deletion strains, locus YOR061W, strain CKA2, stronger effect = lower value",0.95
same,normalized growth,"S. cerevisiae deletion strains, locus YOR069W, strain VPS5, stronger effect = lower value",0.996
same,normalized growth,"S. cerevisiae deletion strains, locus YOR136W, strain idh2, stronger effect = lower value",1
same,normalized growth,"S. cerevisiae deletion strains, locus YOR144C, strain elg1, stronger effect = lower value",1
same,normalized growth,"S. cerevisiae deletion strains, locus YOR184W, strain ser1, stronger effect = lower value",1.03
same,normalized growth,"S. cerevisiae deletion strains, locus YOR316C, strain cot1, stronger effect = lower value",0.985
same,normalized growth,[19],0.984
same,normalized growth,[20],0.991
same,normalized growth,"S. cerevisiae deletion strains, locus YPR119W, strain clb2, stronger effect = lower value",1
same,normalized growth,"S. cerevisiae deletion strains, locus YPR141C, strain kar3, stronger effect = lower value",0.966
same,normalized growth,"S. cerevisiae deletion strains, locus YPR163C, strain tif3, stronger effect = lower value",1.01
same,normalized growth,"S. cerevisiae deletion strains, locus YPR167C, strain met16, stronger effect = lower value",0.988
same,normalized growth,"S. cerevisiae deletion strains, strain wtn01, stronger effect = lower value",0.987
same,normalized growth,[21],0.992
N#Cc1c(N)oc(-c2ccco2)c1-c1ccco1,normalized growth,[1],0.893 (active)
same,normalized growth,[2],0.975
same,normalized growth,[3],0.968
same,normalized growth,[4],0.947
same,normalized growth,[5],0.937
same,normalized growth,[6],0.947
same,normalized growth,[7],0.948
same,normalized growth,[8],0.994
same,normalized growth,[9],0.415 (active)
same,normalized growth,"S. cerevisiae deletion strains, locus YHR087W, strain rtc3, stronger effect = lower value",0.97
same,normalized growth,[10],0.943
same,normalized growth,[11],0.949
same,normalized growth,[12],0.992
same,normalized growth,[13],0.981
same,normalized growth,"S. cerevisiae deletion strains, locus YLR058C, strain SHM2 (second series), stronger effect = lower value",0.961
same,normalized growth,"S. cerevisiae deletion strains, locus YLR085C, strain ARP6, stronger effect = lower value",0.626 (active)
same,normalized growth,[14],0.999
same,normalized growth,"S. cerevisiae deletion strains, locus YML094W, strain GIM5, stronger effect = lower value",0.875
same,normalized growth,"S. cerevisiae deletion strains, locus YMR219W, strain ESC1, stronger effect = lower value",0.969
same,normalized growth,[15],0.917
same,normalized growth,[16],0.987
same,normalized growth,"S. cerevisiae deletion strains, locus YNL298W, strain CLA4 (second series), stronger effect = lower value",0.888
same,normalized growth,[17],0.962
same,normalized growth,"S. cerevisiae deletion strains, locus YNR030W, strain Alg12, stronger effect = lower value",0.903
same,normalized growth,[18],0.913
same,normalized growth,[19],0.789 (active)
same,normalized growth,[20],0.873
same,normalized growth,"S. cerevisiae deletion strains, locus YPR135W, strain CTF4, stronger effect = lower value",0.694
same,normalized growth,[21],0.984
